37 molecules from PubChem BioAssay (Tox21) can be followed below.

Molecules are shown by their SMILES. A number with no mark means an inactive call. Inconclusive results are not listed. Active and inactive are the calls of the source. Unless noted, the call rests on the fitted dose curve; in most records, active means well fitted curve in the direction sought with a large enough effect in the repeat runs; inconclusive means weak or mixed curves; inactive means no such curve, though single readings can be large; an effect the other way counts as inactive or inconclusive.

Assay [1] in a line: qHTS assay to identify small molecule antagonists of the androgen receptor (AR) signaling pathway using the MDA cell line in the presence of 0.5 nM R1881 - cell viability counter screen (AID 1259242). Further: nearly all actives have a fitted effect of over 45% in size. In short, it runs like this: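 Concentration-response screen of compounds for toxicity in MDA-kb2 reporter cells: 16 hr at 37C with 0.5 nM R1881, endpoint live-cell protease fluorescence measured in the reporter wells.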

A short description of assay [2]: qHTS assay to identify small molecule HDAC inhibitors (AID 1259364). Further: potency means the concentration at half of the fitted maximal effect.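 Further: wild-type HCT-116 cells with endogenous class I/II HDAC activity; nearly all actives have a fitted effect of over 45% in size.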 In short, it runs like this:
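Screening used wild-type human colon HCT-116 cells incubated overnight, dosed with compounds for 2 hours, and assayed with a homogeneous luminogenic HDAC I/II reagent for 30 minutes at room temperature.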
For orientation: In qHTS, concentration-response curves come from the screen itself.

Assay [3] is described as follows: qHTS assay to identify small molecule agonists of the sonic hedgehog signaling (Shh) pathway - cell viability counter screen (AID 1259366). Further: nearly all actives have a fitted effect of over 50% in size. Further: potency means the concentration at half of the fitted maximal effect. In a few lines: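 Stable Gli1-Luc NIH/3T3 clone, 2,000 cells/well. Compound exposure 24hr at 37C. Read-out: CellTiter-Fluor fluorescence.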
A short description of assay [4]: qHTS assay to identify small molecule antagonists of the sonic hedgehog signaling (Shh) pathway - cell viability counter screen (AID 1259367). Further: nearly all actives have a fitted effect of over 55% in size. Further: potency means the concentration at half of the fitted maximal effect. In short, it runs like this: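 Fluorescence read-out (CellTiter-Fluor, 1 hr at 37C) taken after 23 hr compound treatment of 3T3 Gli1-Luc cells stimulated with conditioned medium. Cells were seeded at 2,000 per well and pre-incubated 4 hr.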

Assay [5] is described as follows: qHTS assay to identify small molecule agonists of the sonic hedgehog signaling (Shh) pathway (AID 1259368; calls by dose curve;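 further: NIH/3T3-derived 3T3Gli1-Luc cells carrying a stable Gli1-driven firefly luciferase reporter; series mostly up to about 92 µM; nearly all actives have a fitted effect of over 15% in size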). In a few lines: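 Hedgehog pathway agonism scored by increased firefly luciferase luminescence in 3T3Gli1-Luc cells treated 24 hr at 37 C; detection used a 30 min room-temperature reagent incubation.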
A short description of assay [6]: qHTS assay to identify small molecule antagonists of the sonic hedgehog signaling (Shh) pathway (AID 1259369; calls by dose curve; further: nearly all actives have a fitted effect of over 45% in size; further: potency means the concentration at half of the fitted maximal effect). In short, it runs like this:
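NIH/3T3 stable Gli1-Luc clone, 2,000 cells/well, 4hr settle; cpd + conditioned medium 24hr; Luc reagent 30min RT; luminescence.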

The nature of assay [7]: qHTS assay to identify small molecule HDAC inhibitors - cell viability counter screen (AID 1259365). Further: series mostly up to about 92 µM; nearly all actives have a fitted effect of over 50% in size. In a few lines:
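Cytotoxicity was gauged in wild-type HCT-116 cells after a brief 2hr treatment with DMSO-dissolved compounds at 37C and 5% CO2, using CellTiter-Glo luminescence developed for 30min at room temperature.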

The target in assay [8] is Estrogen receptor (Homo sapiens) (UniProt P03372). Kind of assay: qHTS assay to identify small molecule antagonists of the estrogen receptor alpha (ER-alpha) signaling pathway using the BG1 cell line in the presence of 0.1 nM 17-beta-estradiol (AID 1259244). Further: nearly all actives have a fitted effect of over 50% in size. In a few lines: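 Compounds were tested against 0.1 nM (final) 17beta-estradiol in VM7Luc4E2 cells, which express full-length ER-alpha and an ERE-luciferase reporter; luminescence was recorded following 22 h exposure.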
Sequence of Estrogen receptor (Homo sapiens) (P03372 whole entry, looked up): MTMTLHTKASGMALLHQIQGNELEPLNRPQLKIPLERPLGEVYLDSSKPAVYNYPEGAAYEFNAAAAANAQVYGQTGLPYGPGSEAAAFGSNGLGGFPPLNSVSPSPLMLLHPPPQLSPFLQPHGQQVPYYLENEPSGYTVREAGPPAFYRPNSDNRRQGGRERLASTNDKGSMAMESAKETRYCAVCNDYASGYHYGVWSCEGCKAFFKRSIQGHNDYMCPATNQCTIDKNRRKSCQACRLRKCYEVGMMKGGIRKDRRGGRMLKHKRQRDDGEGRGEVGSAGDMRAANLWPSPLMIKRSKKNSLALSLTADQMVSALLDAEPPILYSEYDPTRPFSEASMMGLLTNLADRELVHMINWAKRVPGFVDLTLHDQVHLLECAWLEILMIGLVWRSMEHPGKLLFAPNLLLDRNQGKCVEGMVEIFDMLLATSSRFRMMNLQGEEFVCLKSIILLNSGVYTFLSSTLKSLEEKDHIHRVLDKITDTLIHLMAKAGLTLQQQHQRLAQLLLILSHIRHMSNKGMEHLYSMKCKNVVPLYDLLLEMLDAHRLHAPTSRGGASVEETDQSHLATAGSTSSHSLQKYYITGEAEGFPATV

With `CCO[Si](OCC)(OCC)c1ccccc1`, the result in assay [1] and in assay [5] was inactive. The Potency result in assay [2], in assay [3], in assay [4] and in assay [6] was “inactive” throughout.

For the molecule `Clc1cc(Cl)c(Cl)nc1Cl`, the result in assay [1], in assay [7] and in assay [5] was inactive. For the same molecule, the Potency entry in assay [2], in assay [3], in assay [4] and in assay [6] was “inactive” each time.

On to `C=C(C)C(=O)OCCOCCOCCOCCOC(=O)C(=C)C`, for which the outcome in assay [1], in assay [7] and in assay [5] was inactive. Besides, the Potency result in assay [3], in assay [4] and in assay [6] was “inactive” each time.

With `CCCCCCC#CC(=O)OC`, the outcome in assay [1], in assay [7] and in assay [5] was inactive. Further, the Potency entry in assay [2], in assay [3], in assay [4] and in assay [6] was “inactive” in each case.

On to `CCN1CCOCC1`, for which the outcome in assay [1], in assay [7] and in assay [5] was inactive. Also, the Potency entry in assay [2], in assay [3], in assay [4] and in assay [6] was “inactive” throughout.

As to `CCCCCCCCN1CCCC1=O`, the result in assay [1] and in assay [5] was inactive. Further, the Potency entry in assay [2], in assay [3], in assay [4] and in assay [6] was “inactive” each time.

With `O=C1NC(=O)C2CC=CCC12` (stereo unspecified), the result in assay [1], in assay [7] and in assay [5] was inactive. The Potency result in assay [3], in assay [4] and in assay [6] was “inactive” in each case.

On to `CCCCOCCOC(=O)CCCCCCCCC(=O)OCCOCCCC`, for which the result in assay [1], in assay [7] and in assay [5] was inactive. For the same molecule, the Potency result in assay [2] and in assay [3] was “inactive” each time. Moreover, the Potency in assay [6] was 30.6 µM (active).

Turning to `NC(=O)Cc1cccc2ccccc12`, the outcome in assay [1], in assay [7] and in assay [5] was inactive. In addition, the Potency result in assay [2], in assay [3], in assay [4] and in assay [6] was “inactive” throughout.

On to `CC1=NN(c2cc(S(=O)(=O)O)ccc2Cl)C(=O)C1N=Nc1ccccc1` (stereo unspecified), for which the result in assay [8], in assay [7] and in assay [5] was inactive. The Potency result in assay [2] was “inactive”. The Potency in assay [3] is 13.7 µM (active); in assay [4], 27.3 µM (active).

As to `CC(C)[C@H]1CC[C@@H](C)CC1=O`, the outcome in assay [1], in assay [7] and in assay [5] was inactive. Besides, the Potency result in assay [2], in assay [3], in assay [4] and in assay [6] was “inactive” in each case.

As to `O=S(=O)(O)c1cccc2ccccc12`, the outcome in assay [1], in assay [7] and in assay [5] was inactive. The Potency entry in assay [2], in assay [3], in assay [4] and in assay [6] was “inactive” each time.

As to `NO`, the outcome in assay [1], in assay [7] and in assay [5] was inactive. Moreover, the Potency entry in assay [2], in assay [3], in assay [4] and in assay [6] was “inactive” each time.

As for `CCOc1ccccc1OCC`, the outcome in assay [1] and in assay [5] was inactive. Moreover, the Potency result in assay [2], in assay [3], in assay [4] and in assay [6] was “inactive” throughout.

`O=C1c2ccccc2C(=O)c2cc(O)ccc21`: the outcome in assay [1], in assay [7] and in assay [5] was inactive. The Potency in assay [2] was 7.7 µM (active). The Potency result in assay [3], in assay [4] and in assay [6] was “inactive” each time.

For the molecule `O=C(O)CNC(=O)c1ccc(CO)o1`, the result in assay [1], in assay [7] and in assay [5] was inactive. Moreover, the Potency entry in assay [3], in assay [4] and in assay [6] was “inactive” throughout.

Regarding `C=CN1CCCCCC1=O`, the result in assay [1], in assay [7] and in assay [5] was inactive. In addition, the Potency entry in assay [3] and in assay [6] was “inactive” throughout.

For `CC(C)C(=O)OC(=O)C(C)C`, the result in assay [1], in assay [7] and in assay [5] was inactive. Besides, the Potency entry in assay [2], in assay [3], in assay [4] and in assay [6] was “inactive” throughout.

With `Nc1ccccn1`, the result in assay [1], in assay [7] and in assay [5] was inactive. In addition, the Potency result in assay [2], in assay [3], in assay [4] and in assay [6] was “inactive” throughout.

`CCCn1cc[n+](C)c1C`: the result in assay [1], in assay [7] and in assay [5] was inactive. The Potency entry in assay [2] and in assay [3] was “inactive” throughout.

As for `C=C(C)C(=O)OCC1CCCO1` (stereo unspecified), the result in assay [1], in assay [7] and in assay [5] was inactive. In addition, the Potency entry in assay [2], in assay [3], in assay [4] and in assay [6] was “inactive” throughout.

With `CCCCCCCCCCCCSC`, the outcome in assay [1] and in assay [5] was inactive. In addition, the Potency result in assay [2], in assay [3], in assay [4] and in assay [6] was “inactive” in each case.

For `O=C(c1ccccc1)C1(O)CCCCC1`, the result in assay [1], in assay [7] and in assay [5] was inactive. Further, the Potency entry in assay [2], in assay [3], in assay [4] and in assay [6] was “inactive” each time.

Consider `CC(C#N)(CCC(=O)O)N=NC(C)(C#N)CCC(=O)O` (stereo unspecified), for which the result in assay [1], in assay [7] and in assay [5] was inactive. For the same molecule, the Potency entry in assay [2], in assay [3] and in assay [6] was “inactive” in each case.

For `CC(C)CC(C)(N)C#N` (stereo unspecified), the result in assay [1], in assay [7] and in assay [5] was inactive. For the same molecule, the Potency entry in assay [2], in assay [3], in assay [4] and in assay [6] was “inactive” throughout.

As to `c1ccc(CCc2ccccc2)cc1`, the outcome in assay [1], in assay [7] and in assay [5] was inactive. The Potency entry in assay [2], in assay [3], in assay [4] and in assay [6] was “inactive” in each case.

Regarding `CN(C)CCCCCCN(C)C`, the Potency entry in assay [2], in assay [3] and in assay [6] was “inactive” each time. Also, the molecule was called inactive in assay [7] and in assay [5].

`CNCCO`: the result in assay [1] and in assay [5] was inactive. The Potency result in assay [2], in assay [3], in assay [4] and in assay [6] was “inactive” each time.

For `Cc1ccccc1N=C(N)N=C(N)N`, the outcome in assay [1], in assay [7] and in assay [5] was inactive. In addition, the Potency result in assay [2], in assay [3], in assay [4] and in assay [6] was “inactive” in each case.

As for `[Ca+2]`, the result in assay [1], in assay [7] and in assay [5] was inactive. Also, the Potency entry in assay [3], in assay [4] and in assay [6] was “inactive” throughout.

Turning to `O=CN(CCO)CCO`, the result in assay [1], in assay [7] and in assay [5] was inactive. The Potency entry in assay [2], in assay [3], in assay [4] and in assay [6] was “inactive” in each case.

Regarding `CC[N+](CC)(CC(=O)Nc1c(C)cccc1C)Cc1ccccc1` (tested in a mixture with another compound), the result in assay [1], in assay [7] and in assay [5] was inactive. In addition, the Potency result in assay [2], in assay [3], in assay [4] and in assay [6] was “inactive” each time.

For the molecule `O=C1CCCCCCCCCCCCCCO1`, the result in assay [1], in assay [7] and in assay [5] was inactive. The Potency entry in assay [2], in assay [3], in assay [4] and in assay [6] was “inactive” each time.

Turning to `CCC(=O)OCc1ccccc1`, the result in assay [1] and in assay [5] was inactive. For the same molecule, the Potency entry in assay [2], in assay [3], in assay [4] and in assay [6] was “inactive” throughout.

As to `O=S(=O)(O)c1cccc2c(S(=O)(=O)O)cccc12`, the result in assay [1], in assay [7] and in assay [5] was inactive. The Potency entry in assay [2], in assay [3], in assay [4] and in assay [6] was “inactive” each time.

For `c1coc(CNc2ncnc3nc[nH]c23)c1`, the result in assay [1], in assay [7] and in assay [5] was inactive. Also, the Potency result in assay [3] and in assay [4] was “inactive” in each case.

On to `COc1cc2c(cc1OC)-c1cc3ccc(OC)c(OC)c3c[n+]1CC2`, for which the Potency result in assay [2], in assay [3], in assay [4] and in assay [6] was “inactive” each time. Also, the outcome in assay [5] was inactive.
